# Test results from PubChem BioAssay AID504832 (National Center for Advancing Translational Sciences (NCATS), 2011).
# Among all 310,000 compounds or so, about 18,000 (5.8%) were called active. A call without a number means that no potency is given here. Another 22% or so got no clear call; they are omitted. This is one part of a sample in which actives are shown more often than they occur. The call rests on the fitted dose curve; in most records, active means well fitted inhibition curve with a large enough effect; inconclusive means small, poorly fitted or top-dose-only effect, or another doubt; inactive means no such curve, though single readings can be large or run the other way.
# Test: Primary qHTS for delayed death inhibitors of the malarial parasite plastid, 48 hour incubation
# Details: P. falciparum luciferase growth in erythrocytes; series mostly up to 28.7 µM
# How it was run: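 Cell-based growth assay: transgenic P. falciparum expressing firefly luciferase, cultured in red cells within RPMI 1640 containing 0.5% w/v Albumax, 24 mM bicarbonate and gentamycin. A drop in luciferase activity indicates inhibition.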
# Potency means the concentration at half of the fitted maximal effect.
row,Structure (SMILES),Potency
1,COc1ccc(/C=C(\NC(=O)c2ccccc2)C(=O)NCCN2CCOCC2)cc1OC,inactive
2,O=C(COC(=O)C1CC2CCCC(C1)C2=O)NC(=O)c1ccccc1 (configuration not stated),inactive
3,CC(C)(C)c1csc(NC2=NS(=O)(=O)c3ccccc32)n1,inactive
4,Cc1ccc(NC(=O)Cc2nc(COC(=O)C(C)NS(=O)(=O)c3ccc(C)cc3)cs2)cc1 (configuration not stated),inactive
5,CCCC(C(=O)OCCN(CC)CC)(c1ccccc1)c1ccccc1,6.01 µM (active)
6,CN(C)S(=O)(=O)c1ccc(C(=O)NCCN=C2NS(=O)(=O)c3ccccc32)cc1,inactive
7,COc1c(C)cccc1C(=O)Nc1cc(Cl)ccc1N1CCOCC1,inactive
8,CC(=O)c1ccc(N2CCN(CC(O)c3ccccc3)CC2)cc1 (configuration not stated),inactive
9,COc1ccc(C(=O)Nc2ccc(C(=O)NCC3CCCO3)cc2)c(OC)c1OC (configuration not stated),inactive
10,CC(C(=O)NC1CCCC1)N1CCN(S(=O)(=O)c2ccccc2Cl)CC1 (configuration not stated),inactive
11,O=C(NCc1ccccc1Cl)C(=O)NCC1CCCN1S(=O)(=O)c1cccs1 (configuration not stated),14.7 µM (active)
12,O=C(Nc1ccc(F)cc1)C(=O)c1cn(CC(=O)N2CCOCC2)c2ccccc12,inactive
13,O=C(/C=C/c1ccco1)NC(=S)N1CCCCC1,inactive
14,Cc1nnc(SCC(=O)Nc2ccc(S(=O)(=O)Nc3ccc(Cl)nn3)cc2)s1,inactive
15,O=C(NCc1ccc(Cl)c(Cl)c1)c1cccnc1,inactive
16,CC(NC(=O)CNC(=O)Cc1cccc2ccccc12)c1ccc(S(N)(=O)=O)cc1 (configuration not stated),inactive
17,Cc1cccc(NC(=O)c2cccc(C(F)(F)F)c2)c1,inactive
18,Cc1ccc(NC(=O)CSc2nn3c(=O)c(C)nnc3s2)cc1Cl,13.1 µM (active)
19,COc1cc(C(=O)NCc2nnc(SCC(=O)c3ccc(Cl)cc3)o2)cc(OC)c1OC,inactive
20,Cc1ccccc1-n1c(SCC(=O)Nc2cccc3ccccc23)nc(O)cc1=O,13.1 µM (active)
21,COc1ccc(OC)c(C(=O)c2ccc(Cl)cc2)c1,inactive
22,COc1cccc(-n2c(=S)sc3c(=O)n(-c4ccccc4C)c(SCC(=O)O)nc32)c1,inactive
23,O=C(c1ccccc1F)N1CCN(S(=O)(=O)c2ccc(Br)cc2)CC1,inactive

row,Structure (SMILES),Potency
1,COc1ccc(C2/C(=C(/O)c3ccc4c(c3)CC(C)O4)C(=O)C(=O)N2Cc2ccncc2)cc1 (configuration not stated),inactive
2,Cc1cc(NC(=O)CCC(=O)N(CC(=O)NCC2CCCO2)c2ccccc2)no1 (configuration not stated),inactive
3,COc1ccc(CNC(=O)C2CCN(C(=O)c3ccco3)CC2)cc1,inactive
4,CCOc1ccc(N(CC)S(=O)(=O)c2cccc3nsnc23)cc1,inactive
5,OC(CN=c1sc2ccccc2n1CC(O)COc1ccccc1)COc1ccccc1 (configuration not stated),13.1 µM (active)
6,CC1CN(C2CCCCC2)c2nc3c(c(=O)n(C)c(=O)n3C)n2C1 (configuration not stated),inactive
7,CCc1ccc(NC(=O)N2CCc3ccccc3C2)cc1,inactive
8,COc1ccc(CN2CCCC(C(=O)N3CCCCC3)C2)cc1 (configuration not stated),inactive
9,CC(=O)c1c(C)[nH]c(C(=O)OCC(=O)Nc2c(C)cccc2C)c1C,inactive
10,CC(C)c1ccc(NC(=O)Cn2ncc3ccccc32)cc1,inactive
11,COc1ccc(C)cc1NC(=O)Nc1ccccc1SC,inactive
12,CC1CC(C)(C)NC(=S)N1CCC(=O)N1CCN(Cc2ccccc2)CC1 (configuration not stated),inactive
13,CC1CCCC(C)N1C(=O)COC(=O)COc1ccccc1C#N (configuration not stated),inactive
14,Cc1ccc(C)c(N2CCN(C(=O)CCCCCn3c(=S)[nH]c4ccc(N5CCOCC5)cc4c3=O)CC2)c1,7.38 µM (active)
15,COc1cccc(C(=O)Nc2nnc(S(=O)(=O)N(C)c3ccccc3)s2)c1,inactive
16,Cc1ccc(S(=O)(=O)N2CCOCC2)cc1C(=O)NC(=S)N(Cc1ccccc1)C(C)C,inactive
17,O=C(Nc1ccccc1)N1CCC(C(=O)N2CCN(Cc3ccccc3)CC2)CC1,inactive
18,CCCCn1c(SCC(=O)N2CCC(C(=O)OCC)CC2)nc2cc(S(N)(=O)=O)ccc21,13.1 µM (active)
19,CCCCN(CC(=O)Nc1cccc(S(=O)(=O)N2CCCC2)c1)Cc1nc2ccccc2c(=O)[nH]1,3.7 µM (active)
20,COc1ccccc1Nc1ncc(C(C)=O)c(C)n1,inactive
21,N#Cc1cc([N+](=O)[O-])ccc1NCC1CCCO1 (configuration not stated),inactive
22,CS(=O)(=O)c1sc2nc(-c3ccccc3)cc(-c3ccccc3)c2c1N,4.65 µM (active)
23,CCOC(=O)c1c(NC(=S)NC(=O)c2ccco2)sc2c1CCCC2,inactive

row,Structure (SMILES),Potency
1,CCOC(=O)C1=C(C)NC(=O)N(C(C)=O)C1c1ccc(Cl)cc1 (configuration not stated),5.22 µM (active)
2,Cc1cccc(OCCC(=O)OCc2csc(CC(=O)Nc3ccccc3C)n2)c1,inactive
3,O=C(Nc1ccc2c(c1)CCC2)c1cccc(S(=O)(=O)Nc2ccccc2Cl)c1,inactive
4,Nc1nc(Nc2ccccc2)nc(NCCO)c1[N+](=O)[O-],inactive
5,Cc1cccc2c1cnn2C(=O)CCC(=O)NC1CCCCC1,inactive
6,COc1ccc(CCNC(=O)Cc2ccc(C)cc2)cc1OC,inactive
7,CC(=O)Nc1cccc(-c2csc(Nc3cccc(C)n3)n2)c1,inactive
8,CCSc1nnc(NC(=O)Cc2ccccc2OC)s1,inactive
9,O=[N+]([O-])c1cccc(/C([O-])=C(/C(=S)Nc2ccccc2F)[n+]2ccccc2)c1,inactive
10,CCc1ccccc1NC(=O)CCOc1ccccc1,inactive
11,CC(C)c1ccc(NC2CCCN(C(=O)c3ccncc3)C2)cc1 (configuration not stated),5.86 µM (active)
12,O=C(Nc1ccccc1)OCc1cn(-c2ccc(Cl)cc2)nn1,inactive
13,COc1ccc(OCCn2ccnc2C)cc1,inactive
14,Cc1cccc(C(=O)N2CCCC(Nc3ccc(C(C)C)cc3)C2)n1 (configuration not stated),inactive
15,COc1ccccc1NC(=O)CSc1nnc(CNC(=O)c2ccccc2F)o1,inactive
16,O=C(NNC(=S)NCc1ccccc1)c1ccc(OC(F)F)cc1,inactive
17,CCCCc1nc2cc(C(=O)NCCc3cnn(C)c3)ccc2o1,inactive
18,CC(=O)NC(CC(=O)Nc1nc(-c2ccccc2)c(C(C)=O)s1)c1ccccc1 (configuration not stated),inactive
19,Nc1nonc1-n1nnc(C(=O)N/N=C/c2ccc(Cl)cc2)c1-c1ccc2c(c1)OCO2,0.329 µM (active)
20,O=C(NCCc1ccccc1)C1CCC(Cn2c(=O)c3ccccc3n(Cc3cccnc3)c2=O)CC1 (configuration not stated),11.7 µM (active)
21,CC(=O)c1c(C)[nH]c(C(=O)CN2C(=O)NC(C)(C)C2=O)c1C,inactive
